Measured values as given in PubChem BioAssay AID1159506 (National Center for Advancing Translational Sciences (NCATS), 2015).
Over roughly 59,000 sequences, the read-out has its median near -0.00055; the lowest 2% begin near -2. This is one part of a sample in which the lowest values are shown more often than they occur.

Test: Identification of proteins required for the processing of the EWS-FLI1 nascent transcript;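 note: robust z of luciferase light less the median z of siRNAs with the same seed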
Conditions: TC32 Ewing sarcoma NR0B1-luc vs CMV-luc (EWS-FLI1 target promoter against control promoter), 48 h; screened at 20 nM (by protocol)
Procedure, shortened: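 Three siRNAs per gene, each in a separate well at 20 nM, were transfected into TC32 cells bearing either reporter construct. Luminescence was measured two days on, and per-gene comparison relied on seed-corrected Z values.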

**Q.** With UUUCUGUCCAGGAAAUCUC against RWDD4 as the sequence, how does the seed-corrected z-score read?
**A.** -0.311

**Q.** For UUGCUAAACAGGGCCUUGC against MCRS1, which seed-corrected z-score is on record?
**A.** 1.49

**Q.** For UUCGUGAUCAUCUUCUCAC against PHYH, which seed-corrected z-score is on record?
**A.** 0.854

**Q.** For UCAGGGCAAAGUGGGAUGA against OXER1, which seed-corrected z-score is on record?
**A.** -2.06

**Q.** With UCAGCUGCACUUUCAGUAG against GOLGA8J as the sequence, how does the seed-corrected z-score read?
**A.** -1.61

**Q.** For UUGGUUAACCAGGUUCACC against LOC390282, which seed-corrected z-score is on record?
**A.** -2.14

**Q.** For UUUUCGGCGUGUAUCCUCG against CHMP1B, which seed-corrected z-score is on record?
**A.** -0.617

**Q.** For UGUAUAGAAAAAUUCACGC against CRY1, which seed-corrected z-score is on record?
**A.** 0.235

**Q.** With AUUUCUUUCAUAGUCACCG against RASL11B as the sequence, how does the seed-corrected z-score read?
**A.** -0.122

**Q.** With UUCGUUAUCUAUUUCCACC against CASC5 as the sequence, how does the seed-corrected z-score read?
**A.** -1.38

**Q.** With UCAAUUGAUUCCUCAAUUC against MCM6 as the sequence, how does the seed-corrected z-score read?
**A.** 0.575

**Q.** With UUGGUUGCAAAGGAACUCC against NAB1 as the sequence, how does the seed-corrected z-score read?
**A.** -2.58

**Q.** Which seed-corrected z-score does the source give for ACCUGUCAAAGAGCAAAGC against AMD1P3 here?
**A.** 0.646

**Q.** With AAAGUGAUUCCCACAGCUG against CCS as the sequence, how does the seed-corrected z-score read?
**A.** 1.5

**Q.** Which seed-corrected z-score does the source give for UCUGCUUUGCAAAUAGCCG against SRD5A1 here?
**A.** -3.07

**Q.** For UGUUCAAUCUUGGAGCUGG against LRRC8E, which seed-corrected z-score is on record?
**A.** 1.15

**Q.** For AAUCUCUCGGUUUCGAUUC against HYKK, which seed-corrected z-score is on record?
**A.** 1.15

**Q.** Which seed-corrected z-score does the source give for AGUGAAUCGAGAGCAAUGG against ELP5 here?
**A.** 0.672

**Q.** For UAUGGUUACAAAGGGAACU against ZNF669, which seed-corrected z-score is on record?
**A.** 0.508

**Q.** With AUCUGUAUAAUCGACAGGC against BARD1 as the sequence, how does the seed-corrected z-score read?
**A.** -1.42

**Q.** Which seed-corrected z-score does the source give for UUCAAUACCAAAGAUAUUG against BTF3P16 here?
**A.** -2.14

**Q.** Which seed-corrected z-score does the source give for UCCAUUGAUAGAACCAUCU against HFE2 here?
**A.** -0.476

**Q.** With UCACCUUCCGCUUCGACUU against FAM181B as the sequence, how does the seed-corrected z-score read?
**A.** 2.19

**Q.** With AAUAGGUGUAAGUCCGUGC against NR5A2 as the sequence, how does the seed-corrected z-score read?
**A.** -2.54

**Q.** For UGUCGUUUUUGUAUCCUUG against CAGE1, which seed-corrected z-score is on record?
**A.** -1.32

**Q.** For AUAUCAAUUGUUAUCUUGC against ANKRD30A, which seed-corrected z-score is on record?
**A.** 0.895

**Q.** For UAGGGUCAUCGAGAGGUUC against MAML3, which seed-corrected z-score is on record?
**A.** -2.49

**Q.** Which seed-corrected z-score does the source give for UGAUGGUUGAAAUACUGGU against CITED2 here?
**A.** -2.05

**Q.** For UAUGGGACACUUAUUGGAG against PVRIG, which seed-corrected z-score is on record?
**A.** -0.543

**Q.** With UGUUAAGUAGAAAAUAACC against CD83 as the sequence, how does the seed-corrected z-score read?
**A.** 0.552

**Q.** With UUGAGAUAGGCUGAGACCU against TMPRSS4 as the sequence, how does the seed-corrected z-score read?
**A.** -0.502

**Q.** With UAGCGAAUCUGUAAGCUGC against MLLT10 as the sequence, how does the seed-corrected z-score read?
**A.** -0.471

**Q.** With UCUGUUACUUCUGGUUUGC against BAAT as the sequence, how does the seed-corrected z-score read?
**A.** -0.229

**Q.** For AAAACUACCGUUUGUGCAU against RPS27, which seed-corrected z-score is on record?
**A.** 0.994

**Q.** For UACGAUUCUUGAGUGGAAG against BACH1, which seed-corrected z-score is on record?
**A.** 0.239

**Q.** Which seed-corrected z-score does the source give for UUUCACUCCACUGAAGUAC against CDKL1 here?
**A.** -0.736

**Q.** For AAUAGGAUAAAUGUUCCGG against SMURF2, which seed-corrected z-score is on record?
**A.** 0.293

**Q.** Which seed-corrected z-score does the source give for AUAGAGCUUAUAGAAGCGG against USP11 here?
**A.** 0.792

**Q.** For UAUCAUCCAAAACUGUAUC against ASNSD1, which seed-corrected z-score is on record?
**A.** 0.0108

**Q.** For UCUCGUUCCACCAGAUCCG against OGFR, which seed-corrected z-score is on record?
**A.** 2.21

**Q.** Which seed-corrected z-score does the source give for UUAUUGACACUUGUUCAAG against COX7A1 here?
**A.** 0.106

**Q.** Which seed-corrected z-score does the source give for UGACGUACAGCAUUGACAG against PHLPP2 here?
**A.** 0.366

**Q.** For UGAAUUUCCGGUGCUUGCC against PDGFB, which seed-corrected z-score is on record?
**A.** -0.605

**Q.** Which seed-corrected z-score does the source give for AAUACAAUAGCAUAUACUC against RBBP9 here?
**A.** 0.306

**Q.** Which seed-corrected z-score does the source give for UAACUCGAAAGUGAACUUC against MYOZ3 here?
**A.** 0.0654

**Q.** With UUUGAUUUCAGCAUCUUCC against TSKS as the sequence, how does the seed-corrected z-score read?
**A.** -3.12

**Q.** With UUUGGUGAUUUCAUAAUCC against PCDH18 as the sequence, how does the seed-corrected z-score read?
**A.** -0.027

**Q.** Which seed-corrected z-score does the source give for UAUCUAGUGCAGUAUAUCG against COPS2 here?
**A.** 0.174

**Q.** With AUAGUACACGAUGAACUCG against RAMP3 as the sequence, how does the seed-corrected z-score read?
**A.** -0.177

**Q.** With UUCUUUAUCCUUAGUCCUC against NFATC2IP as the sequence, how does the seed-corrected z-score read?
**A.** -3.11

**Q.** With UUCAUCACCAGCUCUUUCC against CLEC4F as the sequence, how does the seed-corrected z-score read?
**A.** -0.0692

**Q.** For UGUAGUGACAUCUCCGCCU against MCFD2P1, which seed-corrected z-score is on record?
**A.** 0.515

**Q.** For AAUGCAACCACAGCUAUCC against THNSL1, which seed-corrected z-score is on record?
**A.** 0.294

**Q.** With UUAAUGAUAGAGACUAGGA against LTC4S as the sequence, how does the seed-corrected z-score read?
**A.** -0.727

**Q.** For UUCUGCAAGCUCACUGUCC against TTC7A, which seed-corrected z-score is on record?
**A.** -0.896

**Q.** With UUUGAAAUCAACAUAGAGG against LINC00574 as the sequence, how does the seed-corrected z-score read?
**A.** -0.00543

**Q.** For AGAGCACUGAGUAGAAUGC against MFSD9, which seed-corrected z-score is on record?
**A.** -1.44

**Q.** Which seed-corrected z-score does the source give for GAAUGUAGCAAAUGAGUCG against MT1H here?
**A.** 0.588

**Q.** For UAUUCUUACUGAUCGUUUG against FLI1, which seed-corrected z-score is on record?
**A.** -6.54

**Q.** For UGCUCUAGCACAGUGUUCC against CCDC87, which seed-corrected z-score is on record?
**A.** -2.86

**Q.** For AAUGUACAAGUGGUCAUUC against MAGED2, which seed-corrected z-score is on record?
**A.** -2.83

**Q.** Which seed-corrected z-score does the source give for AAUGUUGUAGUUGAUUAGC against CCDC178 here?
**A.** -0.836

**Q.** For AAAUUAAUCUUCUUCAUUC against COX17, which seed-corrected z-score is on record?
**A.** 0.109

**Q.** For AUUGCUCUGAAGUGAAUUC against LMO4, which seed-corrected z-score is on record?
**A.** -0.726

**Q.** With UAGGUCAUAACAGAAUGCU against FLNC as the sequence, how does the seed-corrected z-score read?
**A.** -0.156

**Q.** With UAUUAGGAGAUAUGAAGUG against PSMB7 as the sequence, how does the seed-corrected z-score read?
**A.** 0.622

**Q.** With UUAAACUUCACGUUGUCCU against RPL38 as the sequence, how does the seed-corrected z-score read?
**A.** -2.01

**Q.** Which seed-corrected z-score does the source give for AAUCUGCUUCUUUAAGUCG against RBBP6 here?
**A.** -2.31

**Q.** With UAGUUGUCGGUAUCUGUCC against CSPP1 as the sequence, how does the seed-corrected z-score read?
**A.** -2.38

**Q.** For UACUGAAUCACUCCCUUGA against GALK1, which seed-corrected z-score is on record?
**A.** -0.0112

**Q.** Which seed-corrected z-score does the source give for UCAACAUUAGGUUUCUUAG against TAF9B here?
**A.** 0.431

**Q.** With UUGUGAACUACUUCUAUCC against AKNA as the sequence, how does the seed-corrected z-score read?
**A.** 0.00206

**Q.** For UUGCGAAUGAGGUUGUAGG against PIK3C2B, which seed-corrected z-score is on record?
**A.** -0.721

**Q.** With UGCUUUGUCGUAAUCUUCC against UNC45A as the sequence, how does the seed-corrected z-score read?
**A.** -0.29

**Q.** With UCUAGGACAGCUCUUAUCC against EDEM3 as the sequence, how does the seed-corrected z-score read?
**A.** 0.599

**Q.** With UUCCUUGAUAGGUAUGUAU against LOC388813 as the sequence, how does the seed-corrected z-score read?
**A.** -0.0267

**Q.** Which seed-corrected z-score does the source give for ACAGAUCAAAGAACUGUCC against LGALS4 here?
**A.** 0.144

**Q.** Which seed-corrected z-score does the source give for UUUAGAGGCAGGGAGAAGC against MT1XP1 here?
**A.** -2.16

**Q.** Which seed-corrected z-score does the source give for AGCUGGUCAAUGUAGUCGC against MAPK11 here?
**A.** 0.202

**Q.** With AUAGACAUCUGAUCCGUUC against PGK1 as the sequence, how does the seed-corrected z-score read?
**A.** -0.0528

**Q.** Which seed-corrected z-score does the source give for UGAAGGAUUUGUGACAUAC against ZFP28 here?
**A.** -0.0712

**Q.** Which seed-corrected z-score does the source give for UCGAGUGUGAUGUCUCUUC against AGO3 here?
**A.** 0.413

**Q.** For UCAGAGACCAGCUGUUUCU against IGSF23, which seed-corrected z-score is on record?
**A.** -0.0662

**Q.** For UUGUAUACAACCUAUCAAC against B4GALT6, which seed-corrected z-score is on record?
**A.** -0.657
